Shown is part of a subset that was picked to be rich in hits.
Imprint erasure – qHTS Assay for Compounds that Induce Erasure of Genomic Imprints. mouse ES Peg3-LacZ reporter, beta-gal luminescence, 40 h. Potency, µM (titrated, usually from 60.7 µM), without a hit: top-dose activity change, positive = activation, usual class: activators. AID 1948, 2009. hit rate 0.02% among 110,000; note: potency is the fitted concentration of half-maximal effect
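Readout: BetaGlo luminescence (5 min, room temp) for LacZ from the normally silent maternal Peg3 allele in female Peg3LacZ-Neo ES cells. Cells 300/well, 40 h, 37C, 5% CO2. Data normalized per plate to negative controls.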
Luciferase inh – qHTS Assay for Inhibitors of Firefly Luciferase; purified firefly luciferase, luminescence, 8 min; AID 411, 2009; Luciferin 4-monooxygenase (Photinus pyralis), P08659; hit rate 2.2% among 72,000; Potency, µM (titrated, usually from 57.1 µM), without a hit: at the highest dose activity change, negative = inhibition, actives largely listed as inhibitors; note: potency is the fitted concentration of half-maximal effect; % is set by controls: 0 for no effect and ±100 for the full control effect; nearly all actives have a fitted effect of over 40% in size
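Here, luciferase activity is measured as luminescence following an 8 min room-temperature reaction at 10 uM ATP, pH 7.2. Every library sample is titrated.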
IkB sig inh – IkB Signaling. hit rate 0.04% among 110,000. ABC-DLBCL IkBa-CBG/CBR dual luciferase ratio, 4 h; response scale: scaled: untreated 0%, proteasome inhibitor 100%. Potency, µM (series often up to 57.1 µM), for inactives: at the highest dose IkBa stabilization activation; active = well fitted curve in the direction sought with a large enough effect in the signal ratio, not every such curve was filed as active; inconclusive = small, poorly fitted or top-dose-only effect, or a change in a side signal; the % refers to the signal ratio;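 note: potency is the fitted concentration of half-maximal effect; the direction sought is a rising ratio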
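Curves were fitted separately to fusion (green), unfused (red) and ratio luminescence, then classed by r2, magnitude and activity. Cells: OCI-Ly3, 4 h compound plus doxycycline at 37C; 10 uM MG-132 defined full response.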
p53ts 32C tox – qHTS Screen for Compounds that Selectively Target Cancer Cells with p53 Mutations: Cytotoxicity of p53ts Cells at the Permissive Temperature; hit rate 0.93% among 130,000; H1299-p53A138V at 32C, ATP luminescence viability, 24 h; Potency, µM (titrated, usually from 46.1 µM), without a hit: top-dose activity change, negative = cytotoxicity, usual class: cytotoxic;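 note: potency is the fitted concentration of half-maximal effect; 0% = DMSO and -100% = full killing by reference compound; nearly all actives have a fitted effect of over 55% in size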
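Cells: H1299 p53ts (A138V), 600/well, pre-incubated 16–30 h at 37C. Cpd up to 46 uM, 24 h, 32C. Readout: ATPlite luminescence, 20 min RT. Normalization: DMSO vs tamoxifen 100 uM. AC50 by Hill equation.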
p53ts 39C tox – qHTS Screen for Compounds that Selectively Target Cancer Cells with p53 Mutations: Cytotoxicity of p53ts Cells at the Nonpermissive Temperature; H1299-p53A138V viability at 39C, ATP luminescence, 24 h; Potency, µM (highest dose often 46.1 µM), without a hit: at the highest dose activity change, negative = cell killing, most hits filed as cytotoxic; hit rate 1.5% among 130,000; AID 902, 2007; note: potency is the fitted concentration of half-maximal effect; % is set by controls: 0 for no effect and ±100 for the full control effect; nearly all actives have a fitted effect of over 55% in size
IMPase cell inh – qHTS Assay for Identifying the Cell-Membrane Permeable IMPase Inhibitors | inhibition (IP1 accumulation), % at 46.1 µM | CHO-M1 cells, IP1 accumulation, HTRF TR-FRET ratio | 120,000 tested, under 10 active | Inositol monophosphatase 1 (Rattus norvegicus), P97697 | AID 901, 2007; active = well fitted curve in the direction sought with a large enough effect in the signal ratio, not every such curve was filed as active; inconclusive = small, poorly fitted or top-dose-only effect, or a change in a side signal; inactive = no such curve, though single readings can be large or run the other way; the % refers to the signal ratio;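 note: cells stimulated with carbachol in lithium chloride buffer; plate controls were DMSO basal wells for no effect and reference inhibitor wells for full effect; higher means more IMPase inhibition seen as more IP1 and lower FRET ratio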
Target sequence (P97697 whole entry, looked up): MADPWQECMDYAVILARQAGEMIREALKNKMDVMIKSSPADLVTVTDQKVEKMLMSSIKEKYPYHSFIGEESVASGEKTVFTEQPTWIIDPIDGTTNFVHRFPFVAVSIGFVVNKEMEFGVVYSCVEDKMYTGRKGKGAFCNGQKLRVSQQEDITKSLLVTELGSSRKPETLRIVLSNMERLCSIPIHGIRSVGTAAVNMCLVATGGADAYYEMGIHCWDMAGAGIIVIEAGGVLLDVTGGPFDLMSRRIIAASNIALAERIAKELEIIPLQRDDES
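CHO-M1 cells (CHO stably expressing M1 receptor), compound up to 46 uM final, stimulated with carbachol (50 uM as added) in buffer with 50mM LiCl, pH 7.4, 30 min at 37C. Cytosolic IP1 read by TR-FRET; AC50 from Hill fits.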
Starred values were filed as active, the others as inactive; ? = inconclusive; . = not tested or not shown; [ ] = another dose, or the depositor's remark. Unless noted, calls come from the whole dose curve; as a rule, active = well fitted curve in the direction sought with a large enough effect; inconclusive = small, poorly fitted or top-dose-only effect, or another doubt; inactive = no such curve, though single readings can be large; an effect the other way counts as inactive or inconclusive.

SMILES	Imprint erasure	Luciferase inh	IkB sig inh	p53ts 32C tox	p53ts 39C tox	IMPase cell inh
CCOc1ccc(NC(=O)c2ncn(-c3ccccc3)n2)cc1	-7%[10.9 µM]	.	?	-12%	-23%	1
Cc1ccc(-c2nc(-c3ccccn3)no2)cc1	.	.	.	0.5µM*	0.4µM*	-1
CCCCNC(=O)CCCn1c(=O)c2ccccc2n(Cc2ccc(Cl)cc2)c1=O	-4%[10.9 µM]	.	-2%	6%	-56%	.
CC(C)(C)c1ccc(-c2conc2N)cc1	-22%	10µM*	-3%	?	?	2
CCOc1ccc2nc(N3CCN(C(=O)CS(=O)(=O)c4ccc(F)cc4)CC3)sc2c1	-12%[10.9 µM]	.	?	14µM*	6.3µM*	.
Brc1ccc(-c2nc(-c3ccccc3)no2)o1	-34%	13µM*	9%	-6%	-8%	9
Cc1nn(C(C)C(=O)N2CCCCC2)c(=O)c2c1sc1ccccc12 (stereo unspecified)	.	.	.	5%	2%	-7
COC(=O)Cc1c(C)nc2nc(-c3ccccc3)[nH]n2c1=O	-37%	25µM*	15%	-24%	-8%	13
C=CCN1CCc2c(cc(O)c(O)c2Cl)[C@H](c2ccccc2)C1	.	2%	3%	-18%	-13%	7
Cc1cccc(NC(=O)c2cnc3ccccn3c2=O)c1	-17%	0%	1%	1%	13%	4
Cc1cc(C)c(S(=O)(=O)Nc2ccc(-c3ccc(N4CCCCC4)nn3)cc2)c(C)c1	-16%[10.9 µM]	.	?	?	7.9µM*	.
O=C(O)c1ccc(COc2ccccc2Cl)cc1	-86%	-3%	17%	-16%	-6%	-3
Cc1ccc(-c2ccc(SCC(=O)Nc3nonc3C)nn2)cc1	-50%	7.9µM*	1%	-28%	?	-3
COc1ccc(-c2cc(C(N)=O)nc(N3CCCCCC3)n2)cc1	-89%	7.9µM*	?	7.9µM*	10µM*	8
CCOC(=O)c1c(N)sc(C(=O)Nc2ccc3c(c2)OCO3)c1C	-91%	0.79µM*	?	4µM*	2.5µM*	7
Cc1ccc(-n2ncc3c(N4CCCCCC4)ncnc32)cc1C	-16%[10.9 µM]	.	?	10µM*	?	.
CCOc1ccccc1NC(=O)c1c(NC(=O)c2cccc(C)c2)sc2c1CCCC2	-9%[10.9 µM]	.	3%	0%	2%	6
O=C(c1cccs1)N1CCn2c1nc1ccccc12	-90%	16µM*	0%	?	?	8
C=CCC1C=CC(Oc2ccc(OC)cc2)C(COC(=O)c2ccc(Br)cc2)O1 (stereo unspecified)	.	.	.	-1%[9.22 µM]	2%[9.22 µM]	.
Cc1ccc(NC(=O)c2c(NC(=O)c3ccc(F)cc3)sc3c2CCCC3)cc1C	-14%[10.9 µM]	.	?	-2%	15%	5
CC[C@H](C)C(=O)O[C@H]1CCC=C2C=C[C@H](C)[C@H](CC[C@@H]3C[C@H](O)CC(=O)O3)C21 (stereo partly specified)	-20%	.	.	.	.	.
CN(C)c1ccc(/C=c2\sc3n(c2=O)CCCN=3)cc1	-79%	2.5µM*	?	13µM*	13µM*	9[1.84 µM]
O=c1c2ccccc2c(-c2ccc(Cl)cc2)nn1-c1ccccc1	.	.	.	.	.	0
CCOc1ccc(NC(=O)C(=O)NCCc2ccccc2)cc1	-2%[10.9 µM]	.	-5%	-1%	12%	-1
